# Cycloheximide cs: counter-screen hit for Shiga toxin inhibitors, cycloheximide; cell reporter, cycloheximide protein synthesis inhibition counterscreen; max response, %; 12% of 300,000 active; AID 2314; in the data active means max response mostly above about 13%, no sharp cut-off; inactive means mostly below about 14%; further: read at 38.3 µM for the half of the compounds with a filed dose
# SARS PLpro yeast: SARS-CoV PLP inhibition in yeast. S. cerevisiae expressing SARS-CoV PLpro, growth rescue. Potency, µM (highest dose often 32.9 µM), usual class: activators. 0.19% of 330,000 active. AID 485353; further: nearly all actives have a fitted effect of over 55% in size
# Shiga toxin inh: Shiga toxin inhibition | Vero cells, Shiga toxin protein synthesis inhibition reporter | inhibition, % at 38.7 µM | 9.2% of 290,000 active; in the data active means inhibition mostly above about 28%, no sharp cut-off; inactive means mostly below about 43%
# NS1 function inh: inhibitors of influenza NS1 protein function | Potency, µM (doses to about 46.1 µM) | 0.4% of 270,000 active | AID 2326; further: actives are rising curves; nearly all actives have a fitted effect of over 50% in size
#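 OD600 was taken as the measure of yeast growth restored by compound in an NS1-expressing S. cerevisiae strain. Cells had been washed out of glucose medium and diluted 1:100 into galactose -URA medium, pH 6.0.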
# LmPK inh: inhibitors of Leishmania mexicana pyruvate kinase | purified LmPK, Kinase-Glo ATP luminescence, 1 h | 0.37% of 290,000 active | Potency, µM (highest dose often 57.5 µM), usual class: inhibitors | AID 1721; active means well fitted curve in the direction sought with a large enough effect; inconclusive means small, poorly fitted or top-dose-only effect, or another doubt; inactive means no such curve, though single readings can be large; an effect the other way counts as inactive or inconclusive
# Target sequence (Q27686 whole entry, looked up): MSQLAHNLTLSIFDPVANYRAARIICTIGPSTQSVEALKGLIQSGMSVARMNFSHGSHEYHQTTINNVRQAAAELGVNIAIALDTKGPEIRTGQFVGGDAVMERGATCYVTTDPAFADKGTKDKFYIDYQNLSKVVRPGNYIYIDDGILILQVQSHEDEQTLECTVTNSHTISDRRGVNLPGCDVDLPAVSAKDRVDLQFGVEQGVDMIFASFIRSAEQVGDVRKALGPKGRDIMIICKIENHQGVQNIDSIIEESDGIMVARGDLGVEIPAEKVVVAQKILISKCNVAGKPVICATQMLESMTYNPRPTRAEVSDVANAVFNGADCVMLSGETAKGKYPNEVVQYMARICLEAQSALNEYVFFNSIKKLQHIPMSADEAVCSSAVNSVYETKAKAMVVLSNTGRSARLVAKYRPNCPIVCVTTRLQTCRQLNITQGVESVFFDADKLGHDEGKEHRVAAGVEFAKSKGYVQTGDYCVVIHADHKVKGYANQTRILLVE
#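 In 50 mM imidazole pH 7.2 with 7 mM MgCl2, LmPK (0.1 nM) turned over PEP (0.5 mM) and ADP (0.1 mM) for 1 h at room temperature. Luciferase read-out of ATP.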
# TbPYK inhibitor: inhibitors of Trypanosoma brucei pyruvate kinase; TbPYK enzyme, Kinase-Glo Plus ATP luminescence, 45 min; Potency, µM (highest dose often 76.8 µM), usual class: inhibitors; 0.12% of 410,000 active; AID 624173; active means well fitted curve in the direction sought with a large enough effect; inconclusive means small, poorly fitted or top-dose-only effect, or another doubt; inactive means no such curve, though single readings can be large; an effect the other way counts as inactive or inconclusive; further: nearly all actives have a fitted effect of over 50% in size
#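 Readout: single end-point luminescence (Kinase-Glo Plus, 10 min). Reaction conditions were TbPYK/substrate plus 130 uM ADP, 45 min at RT, pH 7.2 TEA buffer. No-enzyme wells served as controls, and data were normalized before concentration-response fitting.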
# Numbers stand for hits; i = inactive; ? = inconclusive; nt = not tested or not shown; [ ] = dose if it differs, or a comment. The full list was thinned out, with hits kept by preference. Unless noted, the call rests on the fitted dose curve.
SMILES,Cycloheximide cs,SARS PLpro yeast,Shiga toxin inh,NS1 function inh,LmPK inh,TbPYK inhibitor
Cc1cc(N/N=C/c2ccccc2)nc(N2CCOCC2)n1,19,i,i,i,i,i
CC(=O)c1cccc(OCc2cc(C(=O)NCCC3=CCCCC3)no2)c1,42.2,i,101.1,i,i,i
CCOC(=O)C1(CC2CC2)CCN(C(=O)c2cccnc2C)CC1,17,i,i,i,i,i
CC(=O)c1cc(C(=O)N2CCc3c([nH]c4ccccc34)C2CC(C)C)[nH]n1 (configuration not stated),i,i,i,i,i,i
COc1ccc(-c2nc(-c3ccc4c(c3)OCO4)[nH]c2-c2ccc(OC)cc2)cc1,i,i,i,nt,i,i
CCOc1ccccc1C(=O)NCC(=O)NCCSc1ccc(Br)cc1,nt,nt,nt,nt,nt,i
COc1ccc(NC(=O)CCNC(=O)c2ccc([N+](=O)[O-])cc2)cc1S(=O)(=O)N1CCCCC1,nt,i,nt,nt,nt,i
CS(=O)(=O)c1cnc2c(-c3ccsc3)cnn2c1N,38,i,66,i,i,i
Cc1cc(NC(=O)c2ccc(F)c(S(=O)(=O)N3CCCCC3)c2)no1,i,i,i,i,i,i
Cc1sc2ncnc(SCC(=O)c3ccc(O)cc3O)c2c1C,i,i,i,i,i,i
CCCC(=O)NNC(=O)CC(=O)Nc1ccccc1C(=O)O,i,i,i,i,i,i
Cc1ccc(C(=O)Nc2ncccc2S(=O)(=O)c2ccccc2)cc1,12.0,i,66.3,i,i,i
Clc1ccc(OCc2nc(-c3ccncc3)no2)c(Cl)c1,63.6,i,122.0,i,i,i
O=C(CSc1ccnc(=O)[nH]1)NCc1ccc(F)cc1,nt,nt,nt,nt,nt,i
CC1CN(C(=O)c2cccc(S(=O)(=O)NCc3ccccc3)c2)CC(C)O1 (configuration not stated),nt,i,nt,nt,nt,i
Cc1ccc(NC(=O)CCCn2c(=O)oc3ccccc32)c(O)c1,12,i,i,i,i,i
CN(C)S(=O)(=O)Oc1ccsc1C(=O)Nc1cccc(Cl)c1,i,i,i,i,i,i
Cc1nccc(-c2cccc(N/N=C(\C#N)C(=O)c3ccccc3)c2)n1,i,i,i,i,i,i
Cc1[nH]n(-c2ccccc2)c(=O)c1/C=N/NC(=O)c1ccccc1F,25,i,64,i,i,i
Clc1cccc(OCc2nc(-c3ccncc3)n[nH]2)c1,i,nt,i,i,i,i
FC(F)Sc1ccc(NC(=S)NC2CCC(NC(=S)Nc3ccc(SC(F)F)cc3)CC2)cc1 (configuration not stated),i,i,i,i,i,i
COc1ccc(NC(=O)c2ccc3c(c2)N(C)CCS3)cc1,59,i,67,i,i,i
Cc1cc[n+](-c2[nH]c(=O)sc2/C=N/N=C(\[O-])c2ccccc2)cc1C,38.9,i,73.8,nt,i,i
O=C(O)CSc1nnc(-c2ccccc2O)n1Cc1ccccc1,i,i,i,i,i,i
CCc1ccccc1NC(=O)Cn1c(=O)oc2ccccc21,nt,nt,nt,nt,nt,i
SMILES,Cycloheximide cs,SARS PLpro yeast,Shiga toxin inh,NS1 function inh,LmPK inh,TbPYK inhibitor
CC(C)NC(=O)/C(C#N)=C/c1ccc(N(C)C)o1,15.8,i,59.6,i,i,i
Cc1ccc(NC(=O)Nn2cnnc2)cc1Cl,i,i,i,i,i,i
Fc1ccccc1OCCn1c(=S)[nH]c2ccccc21,24.2,?,27.8,i,i,i
C[C@]12CCC(=O)C=C1[C@@H]1C[C@H]1[C@H]1[C@@H]3[C@@H]4C[C@H]4[C@@]4(CCC(=O)O4)[C@@]3(C)CC[C@@H]12,nt,nt,nt,nt,nt,i
COc1ccccc1Cn1ccn(CC(=O)Nc2c(C)cc(C)cc2C)c(=O)c1=O,nt,nt,nt,nt,nt,i
COc1ccc([C@@H]2C[C@H]3[C@@H](CN2S(=O)(=O)c2ccccc2)C(=O)C[C@@H](c2cccc(Cl)c2)N3S(=O)(=O)c2ccc(C)cc2)cc1,nt,nt,nt,nt,nt,i
COc1cccc(C(=O)COc2ccc(NC(=O)c3ccccc3)cc2)c1,16,i,i,i,i,i
Cc1ccc(-c2csc(NC(=O)/C=C/c3ccco3)c2C(=O)O)cc1,36.0,i,86.1,i,i,i
O=Cc1cc(N=Nc2cccc(C(=O)O)c2)ccc1O,39,i,76,nt,i,i
Cc1ccc(-n2c(O)c(C=Nc3ccccc3N)c(=O)[nH]c2=O)cc1C,45.6,i,67.2,i,i,i

# Screening data deposited in PubChem by National Center for Advancing Translational Sciences (NCATS).
